# According to the supplement of paper PMC10849652:
# About 8,800 targets were measured; listed, in parts, are those with a hit and a random draw of the rest. About 0.5% of all pairs of compound and target were hits. Unmarked numbers belong to inactive results.
# Compound: NCC(=O)Nc1ccc(-n2nc(C(F)(F)F)cc2-c2ccc3c(ccc4ccccc43)c2)cc1
# Assay: log2 fold change, soluble protein after heating vs DMSO (PISA); higher = thermal stabilisation; K562 lysate, 10 uM; active = over 0.2 and 3.5 SD of the protein, either way, in both replicates (recomputed)
# How it was run: (§1)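 K562 pellets were dounce-homogenised in PBS pH 7.4 containing 1 mM MgCl2, and the crude extract, at 1 mg/mL protein, was exposed to 10 μM compound for 30 min. Aliquots were heated for 3 min across 48°C-58°C, pooled, brought to 0.5% NP-40 at 4°C and spun at 21,000xg for 90 min, with the supernatant taken as soluble protein. TMTpro 16plex LC-MS/MS with equalised channel sums quantified that protein. Values are log-two fold changes in thermal stability relative to solvent controls, taken from duplicates.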
# Sequence of UniProt Q9H1K0 (Q9H1K0 whole entry, looked up): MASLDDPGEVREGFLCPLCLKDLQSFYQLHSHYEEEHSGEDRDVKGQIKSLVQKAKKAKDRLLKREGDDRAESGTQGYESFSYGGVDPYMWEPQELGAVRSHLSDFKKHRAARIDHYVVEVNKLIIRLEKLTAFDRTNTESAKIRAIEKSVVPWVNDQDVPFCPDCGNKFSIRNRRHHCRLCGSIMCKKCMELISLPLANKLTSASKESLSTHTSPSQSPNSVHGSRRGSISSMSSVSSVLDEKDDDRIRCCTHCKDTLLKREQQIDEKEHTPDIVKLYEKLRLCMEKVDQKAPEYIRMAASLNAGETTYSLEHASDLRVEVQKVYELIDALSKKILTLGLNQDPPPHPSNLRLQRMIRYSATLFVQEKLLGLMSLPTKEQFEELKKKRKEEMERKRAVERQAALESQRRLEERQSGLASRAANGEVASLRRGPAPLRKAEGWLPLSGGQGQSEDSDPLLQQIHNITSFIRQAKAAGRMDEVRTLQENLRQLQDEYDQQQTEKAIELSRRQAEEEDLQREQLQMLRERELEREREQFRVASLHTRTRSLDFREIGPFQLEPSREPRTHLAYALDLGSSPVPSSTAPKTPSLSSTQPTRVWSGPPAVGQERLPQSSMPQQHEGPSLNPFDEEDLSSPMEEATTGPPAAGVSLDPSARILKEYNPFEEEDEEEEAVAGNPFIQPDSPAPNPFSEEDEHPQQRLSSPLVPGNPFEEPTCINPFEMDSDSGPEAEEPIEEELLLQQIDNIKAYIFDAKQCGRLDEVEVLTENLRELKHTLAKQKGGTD
# Sequence of UniProt Q96E14 (Q96E14 whole entry, looked up): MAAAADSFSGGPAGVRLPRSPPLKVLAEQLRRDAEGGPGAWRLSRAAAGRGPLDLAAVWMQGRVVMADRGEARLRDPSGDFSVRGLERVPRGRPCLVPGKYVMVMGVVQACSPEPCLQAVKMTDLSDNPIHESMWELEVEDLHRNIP
# Sequence of UniProt Q92878 (Q92878 whole entry, looked up): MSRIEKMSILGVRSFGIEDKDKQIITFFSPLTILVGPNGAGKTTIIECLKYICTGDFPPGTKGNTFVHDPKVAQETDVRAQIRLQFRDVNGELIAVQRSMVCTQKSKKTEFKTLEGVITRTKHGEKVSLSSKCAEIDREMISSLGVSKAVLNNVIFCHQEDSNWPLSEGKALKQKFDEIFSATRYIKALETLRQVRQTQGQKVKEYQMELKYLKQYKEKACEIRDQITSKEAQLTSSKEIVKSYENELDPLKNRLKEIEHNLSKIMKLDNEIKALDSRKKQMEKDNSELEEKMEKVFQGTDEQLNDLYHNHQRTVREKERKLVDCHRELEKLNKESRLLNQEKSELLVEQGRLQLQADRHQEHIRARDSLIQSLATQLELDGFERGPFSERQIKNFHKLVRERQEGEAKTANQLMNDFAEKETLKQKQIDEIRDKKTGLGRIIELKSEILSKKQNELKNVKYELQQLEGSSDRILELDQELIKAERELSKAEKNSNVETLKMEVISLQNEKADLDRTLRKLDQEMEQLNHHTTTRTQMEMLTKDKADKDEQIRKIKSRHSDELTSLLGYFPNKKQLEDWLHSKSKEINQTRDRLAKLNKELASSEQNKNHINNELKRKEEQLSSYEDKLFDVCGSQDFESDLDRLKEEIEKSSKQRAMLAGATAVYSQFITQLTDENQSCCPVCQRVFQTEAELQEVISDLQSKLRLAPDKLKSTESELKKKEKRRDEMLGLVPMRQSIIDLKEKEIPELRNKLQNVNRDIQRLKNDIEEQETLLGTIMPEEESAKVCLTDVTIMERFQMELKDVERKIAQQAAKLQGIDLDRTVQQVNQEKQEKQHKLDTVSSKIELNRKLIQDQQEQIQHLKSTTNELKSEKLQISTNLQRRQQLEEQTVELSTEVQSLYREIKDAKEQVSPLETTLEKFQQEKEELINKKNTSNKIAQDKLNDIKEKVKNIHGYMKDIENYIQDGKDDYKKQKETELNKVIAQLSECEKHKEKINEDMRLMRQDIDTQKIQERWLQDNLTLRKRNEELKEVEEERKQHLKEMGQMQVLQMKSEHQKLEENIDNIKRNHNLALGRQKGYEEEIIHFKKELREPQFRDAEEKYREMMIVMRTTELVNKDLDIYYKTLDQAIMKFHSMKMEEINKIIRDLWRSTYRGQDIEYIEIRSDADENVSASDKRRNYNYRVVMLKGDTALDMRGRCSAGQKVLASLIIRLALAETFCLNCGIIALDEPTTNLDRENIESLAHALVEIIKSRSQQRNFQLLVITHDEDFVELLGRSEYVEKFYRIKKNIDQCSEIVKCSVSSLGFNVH
# Sequence of UniProt Q15418 (Q15418 whole entry, looked up): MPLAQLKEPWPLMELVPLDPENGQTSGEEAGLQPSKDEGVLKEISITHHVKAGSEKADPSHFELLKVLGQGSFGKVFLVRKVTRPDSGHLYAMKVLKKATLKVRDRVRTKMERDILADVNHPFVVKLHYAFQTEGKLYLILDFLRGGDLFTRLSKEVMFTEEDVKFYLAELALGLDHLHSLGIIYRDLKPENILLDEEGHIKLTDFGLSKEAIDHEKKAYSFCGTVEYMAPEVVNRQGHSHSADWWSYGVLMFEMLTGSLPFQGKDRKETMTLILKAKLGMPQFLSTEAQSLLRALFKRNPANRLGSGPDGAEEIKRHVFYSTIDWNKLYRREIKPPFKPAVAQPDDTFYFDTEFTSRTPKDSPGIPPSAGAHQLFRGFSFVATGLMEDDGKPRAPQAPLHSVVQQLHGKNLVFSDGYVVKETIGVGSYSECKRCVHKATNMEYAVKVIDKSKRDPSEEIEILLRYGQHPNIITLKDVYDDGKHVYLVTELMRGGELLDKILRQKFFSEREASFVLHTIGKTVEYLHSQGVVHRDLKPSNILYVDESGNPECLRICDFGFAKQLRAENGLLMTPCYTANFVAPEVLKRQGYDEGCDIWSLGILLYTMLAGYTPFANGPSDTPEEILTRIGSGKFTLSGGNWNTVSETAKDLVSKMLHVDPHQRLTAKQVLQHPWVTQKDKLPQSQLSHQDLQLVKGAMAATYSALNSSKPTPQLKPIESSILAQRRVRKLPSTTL
# Sequence of UniProt Q9BRS2 (Q9BRS2 whole entry, looked up): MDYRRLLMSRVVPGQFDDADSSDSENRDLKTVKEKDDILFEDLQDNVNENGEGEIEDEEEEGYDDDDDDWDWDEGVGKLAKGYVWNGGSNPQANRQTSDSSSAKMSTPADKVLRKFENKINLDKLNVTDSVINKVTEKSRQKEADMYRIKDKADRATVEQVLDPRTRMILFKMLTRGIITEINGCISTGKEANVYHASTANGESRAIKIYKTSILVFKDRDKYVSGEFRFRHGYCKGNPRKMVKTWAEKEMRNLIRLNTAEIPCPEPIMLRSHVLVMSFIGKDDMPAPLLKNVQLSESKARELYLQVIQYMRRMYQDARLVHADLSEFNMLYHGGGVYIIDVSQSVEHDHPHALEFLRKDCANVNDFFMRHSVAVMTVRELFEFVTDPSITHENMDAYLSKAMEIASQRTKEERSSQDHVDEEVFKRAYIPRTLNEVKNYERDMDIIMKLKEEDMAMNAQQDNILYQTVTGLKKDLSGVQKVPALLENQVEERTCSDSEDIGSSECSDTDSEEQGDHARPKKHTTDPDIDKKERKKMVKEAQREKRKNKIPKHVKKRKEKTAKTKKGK
# Sequence of UniProt Q96K19 (Q96K19 whole entry, looked up): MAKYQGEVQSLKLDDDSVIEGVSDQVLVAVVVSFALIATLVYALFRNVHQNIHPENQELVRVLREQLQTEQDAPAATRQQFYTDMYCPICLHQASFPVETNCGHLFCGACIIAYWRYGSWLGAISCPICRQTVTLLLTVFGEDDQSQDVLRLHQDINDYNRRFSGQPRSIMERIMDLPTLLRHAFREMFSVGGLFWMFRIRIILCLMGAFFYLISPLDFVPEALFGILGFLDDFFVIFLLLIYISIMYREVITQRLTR
# Sequence of UniProt P40938 (P40938 whole entry, looked up): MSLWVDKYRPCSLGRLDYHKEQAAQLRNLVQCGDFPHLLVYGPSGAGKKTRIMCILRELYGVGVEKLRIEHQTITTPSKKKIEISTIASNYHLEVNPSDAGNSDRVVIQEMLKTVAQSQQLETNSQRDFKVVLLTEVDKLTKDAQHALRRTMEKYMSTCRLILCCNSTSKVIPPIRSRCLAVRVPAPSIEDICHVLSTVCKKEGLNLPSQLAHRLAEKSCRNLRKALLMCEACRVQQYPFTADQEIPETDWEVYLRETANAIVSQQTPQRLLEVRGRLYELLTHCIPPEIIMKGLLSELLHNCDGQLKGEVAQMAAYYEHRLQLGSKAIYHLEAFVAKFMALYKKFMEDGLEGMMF
# Sequence of UniProt Q53S08 (Q53S08 whole entry, looked up): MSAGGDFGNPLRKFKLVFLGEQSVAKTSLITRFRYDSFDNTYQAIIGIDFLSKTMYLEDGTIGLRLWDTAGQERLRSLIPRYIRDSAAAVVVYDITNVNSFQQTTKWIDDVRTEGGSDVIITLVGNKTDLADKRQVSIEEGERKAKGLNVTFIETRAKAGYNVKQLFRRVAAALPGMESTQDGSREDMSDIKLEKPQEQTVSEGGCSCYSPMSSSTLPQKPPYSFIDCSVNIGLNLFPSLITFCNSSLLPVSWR
# Sequence of UniProt Q6NUM9 (Q6NUM9 whole entry, looked up): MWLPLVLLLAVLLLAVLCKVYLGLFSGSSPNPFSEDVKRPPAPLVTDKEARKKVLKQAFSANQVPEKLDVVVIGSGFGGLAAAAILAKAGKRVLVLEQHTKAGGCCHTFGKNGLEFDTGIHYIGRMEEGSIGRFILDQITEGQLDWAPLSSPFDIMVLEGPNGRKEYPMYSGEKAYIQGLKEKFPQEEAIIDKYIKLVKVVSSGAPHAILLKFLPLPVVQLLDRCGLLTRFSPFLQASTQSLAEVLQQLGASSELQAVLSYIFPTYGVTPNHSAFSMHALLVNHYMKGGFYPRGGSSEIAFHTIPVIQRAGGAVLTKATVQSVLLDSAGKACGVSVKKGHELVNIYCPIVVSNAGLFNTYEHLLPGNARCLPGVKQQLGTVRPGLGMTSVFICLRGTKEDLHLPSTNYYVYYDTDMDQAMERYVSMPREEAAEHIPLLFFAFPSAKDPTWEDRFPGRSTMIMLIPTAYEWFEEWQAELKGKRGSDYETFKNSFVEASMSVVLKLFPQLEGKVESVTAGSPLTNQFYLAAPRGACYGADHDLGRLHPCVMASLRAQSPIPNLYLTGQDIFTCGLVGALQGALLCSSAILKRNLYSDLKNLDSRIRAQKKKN
row,Target,log2 fold change
1,RMI2 (UniProt Q96E14),-0.008
2,RIOK1 (UniProt Q9BRS2),0.016
3,RNPS1 (UniProt Q15287),-0.014
4,RSU1 (UniProt Q15404),0.018
5,RPL36AL (UniProt Q969Q0),-0.056
6,RNF149 (UniProt Q8NC42),0.036
7,RNF170 (UniProt Q96K19),-0.003
8,RPS9 (UniProt P46781),-0.03
9,RBSN (UniProt Q9H1K0),0.039

# Compound: O=C(CCCCCCC(=O)Nc1ccccc1)NO [vorinostat]
# Assay: as above
# How it was run: as §1
row,Target,log2 fold change
1,RFC3 (UniProt P40938),-0.365 (active)
2,RNF2 (UniProt Q99496),-0.037
3,RAB6D (UniProt Q53S08),0.151
4,RDH11 (UniProt Q8TC12),0.038
5,RPS6KA1 (UniProt Q15418),-0.157
6,RPS29 (UniProt P62273),0.145
7,RAD50 isoform 2 (UniProt Q92878),-0.458 (active)
8,RAB27A (UniProt P51159),-0.08
9,RDH14 (UniProt Q9HBH5),-0.318 (active)
10,RANBP6 (UniProt O60518),-0.345 (active)
11,SEC61G (UniProt P60059),0.005
12,"RNF213, A0A0A0MTC1",-0.381 (active)
13,RNF123 (UniProt Q5XPI4),-0.385 (active)
14,RCOR3 isoform 3 (UniProt Q9P2K3),-0.206
15,RETSAT (UniProt Q6NUM9),0.17
